# Screening data from PubChem.
# GLP-1R inv ag = acts as inverse agonist at human GLP-1 receptor; Potency, µM (doses to about 38.3 µM), without a hit: at the highest dose activity change, negative = inhibition, hits mostly inhibitors; HEK293 GLP-1R CRE-luciferase, luminescence, 24 h; GLP-1R form is constitutively active; 410,000 tested, 1.6% active; P43220; further: on the % scale 0 is the no-effect control and ±100 the full control effect; nearly all actives have a fitted effect of over 55% in size
# Target sequence (P43220 whole entry, looked up): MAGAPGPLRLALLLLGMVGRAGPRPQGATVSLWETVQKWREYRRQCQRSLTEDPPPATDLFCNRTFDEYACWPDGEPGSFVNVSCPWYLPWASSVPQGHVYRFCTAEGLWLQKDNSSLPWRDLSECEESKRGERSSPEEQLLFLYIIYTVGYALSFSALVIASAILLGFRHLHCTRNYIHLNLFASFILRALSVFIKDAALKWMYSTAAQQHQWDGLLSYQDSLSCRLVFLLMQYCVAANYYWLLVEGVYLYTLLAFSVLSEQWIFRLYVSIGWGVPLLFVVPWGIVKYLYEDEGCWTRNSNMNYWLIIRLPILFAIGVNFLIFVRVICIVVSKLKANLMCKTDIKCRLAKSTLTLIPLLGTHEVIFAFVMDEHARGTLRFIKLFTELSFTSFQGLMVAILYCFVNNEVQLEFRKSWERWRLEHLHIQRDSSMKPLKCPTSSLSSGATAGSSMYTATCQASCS
#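 Assay principle: reduced luminescence from a cAMP-responsive reporter in HEK293 cells co-expressing a constitutively active GLP-1R. Conditions: 24 hr compound incubation, 37 deg C, 5% CO2.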
# TGFb SMAD3 inh = inhibitors of TGF-b signaling | HepG2 CAGA-GFP TGF-b/SMAD3 reporter, GFP fluorescence, 18 h; TGF-beta stimulated, 500 pg/mL final | Potency, µM (top dose mostly 46.1 µM), inactives show at the highest dose activity, negative = inhibition, usual class: inhibitors | 410,000 tested, 1.2% active | AID 588855; further: on the % scale 0 is the no-effect control and ±100 the full control effect; nearly all actives have a fitted effect of over 65% in size
#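 Inhibition of TGF-beta-driven CAGA-GFP reporter expression in HEPG2 cells is measured by cellular GFP fluorescence after 18 h stimulation with 500 pg/mL recombinant TGF-beta in 1% FBS medium at 37 degrees C.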
# HepG2 tox = counter-screen for TGF-b inhibitors: cytotoxicity in HepG2 cells. HepG2 CAGA-GFP viability, ATP luminescence, 18 h. Potency, µM (series often up to 46.1 µM), inactives show top-dose activity change, negative = cytotoxicity, hits mostly cytotoxic. AID 588856. 410,000 tested, 0.76% active
#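 HepG2 CAGA-GFP cells (1000/well, DMEM with 1% FBS) received compound, then TGF-beta at 500 pg/mL final, and were incubated 18 hours at 37 degrees C. Viability was read by CellTiter-Glo luminescence. Media-only wells were set as complete cell-killing and DMSO as no toxicity.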
# ATXN2 expr inh = ATXN2 expression inhibition; HEK-293 ATXN2-luciferase reporter, luminescence, 24 h; Potency, µM (highest dose often 57 µM), without a hit: top-dose activity change, negative = inhibition, actives largely listed as inhibitors; 360,000 tested, 0.72% active; further: on the % scale 0 is the no-effect control and ±100 the full control effect; nearly all actives have a fitted effect of over 55% in size
#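 ATXN2-luciferase reporter cells (luciferase flanked by upstream and downstream ATXN2 gene portions) were treated 24 h at 37 °C with compounds at up to 57 uM. SteadyGlo luminescence gave expression; GF-AFC fluorescence gave viability.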
# S2 tox = reduces viability in counter-screen for ATXN expression inhibitors; S2 cells (HEK-293 line with an ATXN2-luciferase reporter) viability, CellTiter-Fluor protease fluorescence, 24 h; Potency, µM (titrated, usually from 56.7 µM), actives largely listed as cytotoxic; 400,000 tested, 0.49% active; AID 651635; further: nearly all actives have a fitted effect of over 40% in size
# GLP1R ag = activates the human GLP-1 receptor; HEK293 GLP-1R CRE-luciferase, luminescence, 4-6 h; cells express a hypersensitive GLP-1R form; Potency, µM (top dose mostly 45.6 µM), for the others: top-dose activation, usual class: activators; 380,000 tested, 0.007% active; further: % of control where 0% means no effect
# Numbers without * were called inactive; i = inactive; ? = inconclusive; · = not tested or not shown. The list is not random: actives were taken first. Their share in the collection is about 3.7%. The call rests on the fitted dose curve; in most records, active means well fitted curve in the direction sought with a large enough effect; inconclusive means small, poorly fitted or top-dose-only effect, or another doubt; inactive means no such curve, though single readings can be large; an effect the other way counts as inactive or inconclusive. Potency means the concentration at half of the fitted maximal effect.
SMILES,GLP-1R inv ag,TGFb SMAD3 inh,HepG2 tox,ATXN2 expr inh,S2 tox,GLP1R ag
c1ccc(C(OC2CCCN(CCc3ccc4c(c3)OCO4)C2)c2ccccc2)cc1 (stereo not given),·,·,·,·,·,-1%
COc1cc(C(C)C)c2c(c1)S(=O)(=O)N(COc1cc(=O)n3cccc(OCCN4CCCCC4)c3n1)C2=O,·,·,·,20%,·,·
C=C1C(=O)[C@@]23[C@H](O)C[C@@H]4C(C)(C)CC[C@H](O)[C@@]4(C)[C@@H]2CC[C@@H]1[C@H]3O,?,0.89µM*,8.9µM*,?,7.9µM*,-10%
Cc1nc(-c2ccc(C)c(S(=O)(=O)N3CCC(C(=O)Nc4ccc(Cl)cc4)CC3)c2)no1,10µM*,?,-12%,-1%,i,·
CCCCNC(=O)CNC(=S)N(Cc1ccccc1)Cc1cccs1,5µM*,-27%,-2%,26%,i,11%
CN(c1ccc(OCC(=O)N2CCN(c3ccc(F)cc3)CC2)cc1)S(=O)(=O)c1cccs1,11µM*,-23%,4%,?,i,0%
Cc1ccc(C)c(CN2C[C@H](Sc3nc4ccccc4[nH]3)C[C@H]2C(=O)N2CCCN(C)CC2)c1,·,·,·,·,i,·
CCc1c(C)sc(NC(=O)c2cc(-c3cc(OC)ccc3OC)on2)c1C#N,0%,2%,2%,14µM*,·,0%
CCc1ccc(/C=C2\SC(=S)N(CCCC(=O)Nc3ccccn3)C2=O)cc1,?,?,11%,4.5µM*,?,-2%
O=C(CP(=O)(c1ccccc1)c1ccccc1)N/N=C/c1cc(Br)cc(Br)c1O,0%,-18%,-45%,10µM*,i,0%
Oc1c(N=Nc2ccccc2)sc2ccccc12,-24%,-25%,-71%,·,i,-2%
CCOC(=O)c1c(C)[nH]c(C(=O)CSc2nnc(-c3ccncc3)n2CC)c1C,5%,?,-9%,-8%,i,9%
C/C(Cn1nnc([N+](=O)[O-])n1)=N\NC(=O)c1ccc(O)cc1,11%,11µM*,-31%,·,?,5%
O=C(Nc1cccc(-c2cccc(Cl)c2)c1)C1CCN(Cc2ccc(CO)o2)CC1,3.5µM*,?,-56%,-38%,i,6%
COc1ccc(NC(=O)Cn2nnc(-c3ccccc3NS(=O)(=O)c3ccccc3)n2)cc1,7.1µM*,?,5%,-34%,?,-2%
Cc1cc(C(=O)CSc2nncs2)c(C)n1Cc1ccco1,?,0%,20%,-29%,i,1%
CCCCC(=O)O[C@]1(C(=O)CO)[C@H](C)C[C@H]2[C@@H]3CCC4=CC(=O)C=C[C@]4(C)[C@@]3(F)[C@@H](O)C[C@@]21C,·,·,·,·,·,-3%
CN1CCN(C2=C(Cl)C(=O)N(C3CCCCC3)C2=O)CC1,-7%,13µM*,-79%,-22%,i,24%
CCNc1nc(C23CC4CC(CC(C4)C2)C3)cs1,2.8µM*,-9%,3%,-11%,i,5%
CCOC(=O)CNC(c1ccccc1)c1cc(Br)ccc1NC(=O)c1ccc(Cl)cc1 (stereo not given),-85%,14%,8%,-33%,?,·
c1ccc(C2[C@H]3CN(Cc4cccnc4)[C@H](c4ccccc4)C34CC2(c2cccnc2)C4)cc1 (stereo not given in full),?,14µM*,-58%,-14%,?,3%
Cc1ccc(OCC(=O)Nc2ccc(Cl)cc2)c(-n2nc3ccccc3n2)c1,-1%,5%,-36%,35µM*,·,-4%
